The full list was thinned out, with hits kept by preference.
PKM2 inh – qHTS Assay for Inhibitors of Human Muscle isoform 2 Pyruvate Kinase | purified PKM2, ATP generation, Kinase-Glo luminescence | Potency, µM (series often up to 57.5 µM), inactives show at the top dose activity change, negative = inhibition, usual class: inhibitors | actives 0.058% (n = 260,000) | AID 1634, 2009; active = well fitted inhibition curve with a large enough effect; note: nearly all actives have a fitted effect of over 60% in size
Target sequence (P14618 whole entry, looked up, canonical isoform): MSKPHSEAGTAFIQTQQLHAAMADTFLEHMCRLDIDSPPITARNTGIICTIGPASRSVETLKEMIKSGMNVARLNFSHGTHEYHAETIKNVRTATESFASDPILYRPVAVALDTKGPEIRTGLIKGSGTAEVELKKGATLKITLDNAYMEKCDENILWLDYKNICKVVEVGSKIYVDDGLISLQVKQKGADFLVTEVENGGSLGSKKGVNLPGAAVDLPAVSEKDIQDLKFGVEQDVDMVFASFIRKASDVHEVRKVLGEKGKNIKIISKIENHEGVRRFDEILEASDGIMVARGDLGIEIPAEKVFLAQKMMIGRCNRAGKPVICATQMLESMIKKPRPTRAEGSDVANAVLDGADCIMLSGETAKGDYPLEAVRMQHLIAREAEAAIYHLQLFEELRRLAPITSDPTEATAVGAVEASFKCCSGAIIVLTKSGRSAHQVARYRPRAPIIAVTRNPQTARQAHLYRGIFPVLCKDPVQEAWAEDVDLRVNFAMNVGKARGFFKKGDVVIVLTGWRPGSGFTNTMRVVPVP
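Coupled luciferase luminescence (Kinase-Glo) detects ATP generated from 0.1 mM ADP and 0.5 mM PEP in imidazole buffer pH 7.2 with KCl, MgCl2; 1 h at room temperature. Enzyme at intermediate activity; normalized to uninhibited and no-enzyme controls.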
An asterisk follows results filed as active. Potency is the fitted concentration of half-maximal effect.

For CCOC(=O)N1CCN(S(=O)(=O)c2ccc(OCC)cc2)CC1 the results were PKM2 inh 35%.
`Cc1ccc(/C=C2/NC(=O)N(c3ccccc3)C2=O)o1` gave PKM2 inh 56%.
Screening Cc1ccc(-c2nc3ccccc3n2C)o1 returned PKM2 inh 13µM*.
`C/C(=N/NC(=O)c1cccs1)c1c(C)[nH]n(-c2nc3ccccc3s2)c1=O` gave PKM2 inh 14µM*.
For O=c1oc2ccccc2c(Nc2ccccc2)c1[N+](=O)[O-] the results were PKM2 inh 3%.
For C/C(=N\NC(=O)C1CCCN(S(=O)(=O)c2ccccc2)C1)c1ccccn1 (stereo not drawn) the results were PKM2 inh 2%.
Screening O=C(NC1CC1)C1=C[C@@H](c2csc3ccccc23)C[C@@H](OCCCCO)O1 returned PKM2 inh 91%.
`Cc1cc(NC(=O)CSc2nncc(=O)n2N)no1` gave PKM2 inh 67%.
COc1ccc(NC(=O)c2ccc(NC(=O)CSc3nccc(=O)[nH]3)cc2)cc1 was read as PKM2 inh 32%.
`CN(C)c1ccc(N/C=C/C(=O)c2ccco2)cc1` gave PKM2 inh 14µM*.
O=C(O)/C=C/C(=O)c1ccc2c(c1)NC(=O)CO2 was read as PKM2 inh 40%.
For COCCNC(=S)Nc1ccc(S(=O)(=O)Nc2ncccn2)cc1 the results were PKM2 inh 57%.
COc1ccccc1NS(=O)(=O)c1cccc(N2CC(O)=C(c3ccccc3)C2=N)c1 was read as PKM2 inh 50%.
For C#CCNC(=O)C1=C[C@@H](c2csc3ccccc23)C[C@@H](OCc2ccc(CO)cc2)O1 the results were PKM2 inh 36%.
Screening Cc1ccc(C(=O)O/N=C(\N)c2ccccn2)c(C)c1 returned PKM2 inh 7.9µM*.
For CC1=C(C)/C(=N\OS(=O)(=O)c2ccccc2)C=CC1=O the results were PKM2 inh 51%.
Screening NNC(=O)c1nn(-c2ccc(Cl)cc2)cc1O returned PKM2 inh 40%.
`CCn1c(C)nc2cc(-c3nc4n(n3)Cc3ccccc3-4)ccc21` gave PKM2 inh 16µM*.
Screening CCOc1ccc(NS(=O)(=O)c2ccc3ncsc3c2)cc1 returned PKM2 inh 55%.
COc1cccc(-c2nnc(SCC(=O)Nc3cc(C)on3)o2)c1 was read as PKM2 inh 42%.
`CC(=O)c1ccc(S(=O)(=O)N2CCN(C(=O)CSc3ccc(C)c(C)c3)CC2)cc1` gave PKM2 inh 56%.
Cc1nc2ccc(N=NN(C)C)cc2[nH]1 was read as PKM2 inh 62%.
`COc1cc(N2C(=O)C=CC2=O)c(OC)cc1Cl` gave PKM2 inh 121%.
For COc1ccccc1C(=O)Nc1nc2ccccc2[nH]1 the results were PKM2 inh 16µM*.
`CCOc1ccc(N2C(=O)CC(Sc3ccccc3C(=O)O)C2=O)c([N+](=O)[O-])c1` (stereo not drawn) gave PKM2 inh 60%.
For CN(Cc1ccccc1)C(=O)C1CCCN(Cc2ccc(Cl)cc2)C1 (stereo not drawn) the results were PKM2 inh 13%.
`CCN1C(=O)N/C(=C/c2ccc(C)o2)C1=O` gave PKM2 inh 40%.
For CCCCCCCN1CCC(=O)N([C@H](CO)c2ccccc2)CC1 the results were PKM2 inh 31%.
Screening CCN(Cc1ccncc1)Cc1c(O)ccc2cc(Br)ccc12 returned PKM2 inh 36%.
Screening O=S(=O)(c1ccccc1)c1nc(NCc2cccnc2)sc1Cl returned PKM2 inh 33%.
For Cc1ccc(-n2nc(-c3ccco3)cc2C(=O)O)c(C)c1 the results were PKM2 inh 60%.
Screening CCn1ccnc1CN(C)Cc1cn(-c2cc(C)ccc2C)nc1-c1ccccc1 returned PKM2 inh 32%.
Screening Cc1ccc(-c2nnc(SCC(=O)N/N=C/c3ccccc3C(=O)O)n2-c2ccc(Cl)cc2)cc1 returned PKM2 inh 88%.
For CCn1c2ccccc2c2nnc(SCCCn3c(=O)[nH]c4ccccc43)nc21 the results were PKM2 inh 38%.
`COc1ccc(C(=O)Nc2c(C)cc(C)cc2C)cc1OC` gave PKM2 inh -33%.
`COc1cccc(-n2cn[nH]c2=S)c1` gave PKM2 inh 14µM*.
Screening c1ccc2c(c1)ccc1nnc(SCc3ccc4c(c3)OCO4)n12 returned PKM2 inh 48%.
For COc1cccc(CN(C)Cc2nc(Cc3ccccc3Cl)no2)c1 the results were PKM2 inh 92%.
Screening Cc1cc(NC(=O)CSc2nc3c(cc2C#N)CCCC3)no1 returned PKM2 inh 23%.
Screening O=C(CC(c1ccc(F)cc1)c1ccco1)Nc1nccs1 (stereo not drawn) returned PKM2 inh 45%.
`Cc1ccc(CNC(=O)[C@H](C)[C@H]2C[C@]2(C)[C@H](NC(=O)OCc2ccccc2)c2ccccc2)o1` gave PKM2 inh 43%.
`Fc1ccccc1-c1nc2ccccc2[nH]1` gave PKM2 inh 32µM*.
Screening COc1ccc(CNC(=O)c2c(C)nc3ccccn23)cc1 returned PKM2 inh 43%.
`Cc1ccc(NC2=C(CC(=O)O)C(c3ccccc3)N(c3ccc(C)cc3)C2=O)cc1` (stereo not drawn) gave PKM2 inh 35%.
Screening CC(NC(=O)CSC1=NCCS1)c1ccccc1 (stereo not drawn) returned PKM2 inh 32%.
Screening Cc1ccc(/C=C/C(=O)Nc2cc(=O)n(C)c(=O)n2C)o1 returned PKM2 inh 37%.
`COc1ccc(/C=C/C(=O)NCCNC(=O)c2ccccc2)cc1OC` gave PKM2 inh 38%.
For c1cc2c(cc1C1=NNC(=NC3CC3)SC1)OCCO2 the results were PKM2 inh 14µM*.
`COC(=O)c1ccc(C(NC(=O)OCc2ccccc2)/C(I)=C/[C@@H](C)C(=O)NCc2ccc(C)o2)cc1` (stereo partly drawn) gave PKM2 inh 60%.
O=C(COC(=O)C1CC1)NC(=O)NCc1ccccc1 was read as PKM2 inh 117%.
`C(=N\n1cnnc1)/c1ccccn1` gave PKM2 inh -9%.
`O=C(O)CCc1ccc(-c2cccs2)n1CCc1ccccc1` gave PKM2 inh 62%.
`Cn1c(Cn2cnc3ccccc32)nc2ccccc21` gave PKM2 inh 59%.
For Cc1ccc(N2C(=O)c3ccccc3C2O)nc1 (stereo not drawn) the results were PKM2 inh 11µM*.
For O=C(OCc1ccc(Cl)cc1Cl)c1cccnc1Cl the results were PKM2 inh 44%.
Screening COc1ccc(-c2cc3nc(C)cc(N)n3n2)cc1 returned PKM2 inh 14µM*.
For Cc1ccc(-c2cc(C(=O)N3CCN(c4ncccn4)CC3)c3cc(Br)ccc3n2)o1 the results were PKM2 inh 91%.
`Cc1ccc(N(CC(=O)NC(C)(C)C)C(=O)CS(=O)CC(=O)Nc2ccc3c(c2)OCO3)cc1` (stereo not drawn) gave PKM2 inh 7%.
For Cc1nc2cc(NCc3ccccc3O)ccc2n1Cc1ccccc1 the results were PKM2 inh 109%.
`Cc1c(C(=O)NCCN2C(=O)S/C(=C\c3cccnc3)C2=O)cccc1[N+](=O)[O-]` gave PKM2 inh 32%.

Screening results from PubChem.
